Compound activity: PubChem, National Center for Advancing Translational Sciences (NCATS)
Most compounds without a hit are left out; they make up all but 10% or so of the library.
G9a block: qHTS Assay for Inhibitors of Histone Lysine Methyltransferase G9a; 350,000 tested, 8.8% active; AID 504332, 2011; Potency, µM (titrated, usually from 102 µM), actives largely listed as inhibitors; G9a H3K9 monomethylation, AlphaScreen, 2 h; further: nearly all actives have a fitted effect of over 75% in size
Target sequence (Q96KQ7 913-1193 limits assumed): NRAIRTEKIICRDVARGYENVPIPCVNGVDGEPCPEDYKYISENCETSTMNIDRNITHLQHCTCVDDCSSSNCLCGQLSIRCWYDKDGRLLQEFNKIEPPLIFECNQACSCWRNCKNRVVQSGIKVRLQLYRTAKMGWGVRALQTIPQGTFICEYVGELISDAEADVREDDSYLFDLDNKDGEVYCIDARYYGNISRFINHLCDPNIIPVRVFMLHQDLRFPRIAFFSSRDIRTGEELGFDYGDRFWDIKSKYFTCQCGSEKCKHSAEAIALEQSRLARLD
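Compounds were preincubated with 20 nM G9a for 15 min, after which biotinylated H3K9 peptide (500 nM) and SAM (20 uM) started a 2 h room-temperature reaction. Monomethylated product was quantified by antibody-based AlphaScreen chemiluminescence.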
JMJD2A Tudor inh: qHTS Assay for Inhibitors of JMJD2A-Tudor Domain; 390,000 tested, 4.4% active; AlphaScreen JMJD2A-Tudor / H3K4me3 peptide binding; Lysine-specific demethylase 4A (Homo sapiens), O75164; Potency, µM (series often up to 114 µM), most hits filed as inhibitors; AID 504339, 2011; further: nearly all actives have a fitted effect of over 50% in size
CtBP-E1A blk: qHTS Assay for Inhibitors of the CtBP/E1A Interaction; CtBP / adenovirus E1A interaction (AlphaScreen); AlphaScreen GST-E1A/His-CtBP binding, 1536-well; hits give low values; activity change, % (no concentration beside the values); 340,000 tested, 0.49% active; AID 651724, 2012; in the data active means activity change below about -65%; inconclusive means mostly about -30% to -63%
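GST-E1A and His-tagged CtBP (125 nM each as 5X stock) were preincubated with pin-transferred compound for 2 h at 37 °C in the dark, then glutathione donor and nickel acceptor beads were added for 1 h before AlphaScreen reading.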
HP1b chromo inh: HTS for Inhibitors of HP1-beta Chromodomain Interactions with Methylated Histone Tails | AlphaScreen HP1-beta / biotin-H3K9me3 peptide binding | AID 540317, 2011 | Potency, µM (titrated, usually from 114 µM), usual class: inhibitors | Chromobox protein homolog 1 (Homo sapiens), P83916 | 390,000 tested, 0.56% active; further: nearly all actives have a fitted effect of over 70% in size
Target sequence (P83916 whole entry, looked up): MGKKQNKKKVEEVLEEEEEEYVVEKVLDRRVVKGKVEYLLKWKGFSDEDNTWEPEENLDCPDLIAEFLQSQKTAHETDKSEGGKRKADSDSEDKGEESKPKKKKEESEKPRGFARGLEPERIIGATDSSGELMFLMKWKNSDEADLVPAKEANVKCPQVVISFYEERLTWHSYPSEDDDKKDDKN
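AlphaScreen: HP1-beta (50 nM) preformed 30 min with biotin-H3(1-18)K9me3 peptide (50 nM) in PBS pH 7.4, 0.01% Tween-20. Compound added for 30 min at RT, then streptavidin donor/nickel chelate acceptor beads (10 ug/mL) for 30 min.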
Six1-Eya2 inh: qHTS Assay for Inhibitors of the Six1/Eya2 Interaction; Homeobox protein SIX1 (Homo sapiens) + Protein phosphatase EYA2 (Homo sapiens), …; AlphaScreen GST-Six1/His-Eya2 binding, biochemical; hits give low values; activity change, % (no concentration beside the values); 360,000 tested, 0.56% active; AID 651725, 2012; in the data active means activity change below about -65%; inconclusive means mostly about -30% to -63%
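Six1/Eya2 binding was read as AlphaScreen signal after compounds were pinned into GST-Six1 plus His-tagged Eya2 (5X stock 250/500 nM) in pH 8.0 Tris/NaCl/TCEP buffer, beads added, then incubated 1 h, 37 C, dark.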
BAZ2B inh: qHTS Assay for Inhibitors of BAZ2B | AlphaScreen BAZ2B-H3K14Ac peptide displacement | Potency, µM (series often up to 114 µM), hits mostly inhibitors | 360,000 tested, 4.4% active; further: nearly all actives have a fitted effect of over 60% in size
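BAZ2B 50 nM plus b-H3(5-23)K14Ac 50 nM, PBS pH 7.4/0.01% Tween-20, 30 min RT; compound added (max 110 uM), 30 min RT; streptavidin donor/Ni-chelate acceptor beads 10 ug/mL final, 20 min dark; AlphaScreen read.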
A number is an active result; . = inactive; ? = inconclusive; / = not tested or not shown; [ ] = dose if it differs, or a comment. Unless noted, the call rests on the fitted dose curve; in most records, active means well fitted inhibition curve with a large enough effect; inconclusive means small, poorly fitted or top-dose-only effect; inactive means no such curve, though single readings can be large or run the other way.

SMILES	G9a block	JMJD2A Tudor inh	CtBP-E1A blk	HP1b chromo inh	Six1-Eya2 inh	BAZ2B inh
CCCCCC/C=N/Nc1nnc(Cc2ccc(OC)c(OC)c2)c(=O)[nH]1	.	0.891µM	?	.	-73.9	7.08µM
CCN1CCN(c2ccc(S(=O)(=O)N3CCCCC3)cc2NC(=O)Cc2ccc(Cl)c(Cl)c2)CC1	40µM	?	.	.	.	?
COC(=O)CNc1ccc2c(c1)OCO2	8.91µM	?	.	.	.	.
CSCc1nnc(NC(=O)c2ccc(S(=O)(=O)N(C)C)cc2)o1	.	20µM	.	.	.	.
Cc1nc(-c2ccccc2)sc1CCNS(=O)(=O)c1ccccc1	.	.	/	.	/	.
O=C(NC(=S)Nc1cccc(O)c1)c1ccco1	50.1µM	.	/	.	.	.
CCN(C(=O)CSc1nc2ccccc2nc1Cc1cccc(OC)c1)c1cccc(C)c1	.	.	/	.	/	.
CC(C)c1ccc(NC(=O)CSc2ncccc2C(=O)Oc2cccc([N+](=O)[O-])c2)cc1	50µM	.	.	.	.	.
CCOC(=O)c1sc(NC(=O)c2c(OC)cccc2OC)nc1C	.[12.7 µM]	.	.	.	.	.
Cc1nn(-c2ccccc2)c(OC(=O)C(C)C)c1Sc1ccccc1	1.6µM	?	/	.	/	.
Cc1cc(=O)n(CC(=O)Nc2ccc([N+](=O)[O-])cc2)c(-n2nc(C)cc2C)n1	?	.	/	.	/	.
Cc1cccc(-c2nc3nc(C)cc(NC(C)c4ccccc4)n3n2)c1 (stereo not drawn)	.	.	/	.	/	.
Oc1cncc(-c2cccnc2)c1	.[0.501 µM]	.	.	.	.	.
Cc1ccc(Nc2cc(C)c(C#N)c3nc4ccccc4n23)cc1Cl	.	.	/	.	/	.
C=CCNCCCOc1ccc(Cl)cc1Br	?	10µM	.	.	.	.
Cc1nc(-c2ccc(F)cc2)sc1CCNC(=O)c1ccco1	.	.	/	.	/	.
CC(C)(C)c1ccc(OCCn2c(CCNC(=O)C3CCCCC3)nc3ccccc32)cc1	/	.	/	.	/	/
COC(=O)c1c(NC(=O)c2cc3nc(-c4ccc(Br)cc4)cc(C(F)(F)F)n3n2)sc2c1CCCC2	.	.	/	.	/	.
C=Cc1ccc(CN2C(=O)c3ccccc3Sc3ccc(C(=O)OCc4ccco4)cc32)cc1	.	.	/	.	/	.
S=c1[nH]nc(-c2cccnc2)n1-c1ccccc1	1.58µM	7.94µM	.	.	.	.
O=C1C2CCCCC2C(=O)N1c1ccc(NC2CCN(Cc3ccccc3)CC2)c([N+](=O)[O-])c1 (stereo not drawn)	?	45µM	/	?	.	40µM
CCOc1ccc(Nc2ncnc(N)n2)cc1	.[12.7 µM]	.	.	.	.	.
CC(=O)c1cccc(NC(=O)c2c(N3CCCC3=O)c3cc(F)ccc3n2C)c1	?	.	/	.	/	.
CCC(CC)COC(=O)C1=C(C)NC(=O)NC1c1ccc(N(C)C)cc1 (stereo not drawn)	15.8µM	?	/	.	.	?
COc1ccc(-n2nc(C(=O)Nc3ccccc3OC)c3c4ccccc4n(C)c3c2=O)cc1Cl	.	.	/	.	/	.
SMILES	G9a block	JMJD2A Tudor inh	CtBP-E1A blk	HP1b chromo inh	Six1-Eya2 inh	BAZ2B inh
Cc1ccc(CN2CCCNC2=O)cc1	.	.	.	.	.	?
COc1ccc(-c2cccc(-c3nc4ccc(Cl)cn4c3NC3CCCCC3)c2)cc1	/	.	.	.	.	/
NNc1nc2c(F)cc(F)cc2s1	?	79µM	.	.	.	50µM
CN1CCN(c2ccc(Cl)cc2NC(=O)CN2C(=O)NC(C)(c3ccccc3)C2=O)CC1 (stereo not drawn)	45µM	.	.	.	.	.
COc1ccc(CNCc2ccc(C)cc2)c(OC)c1	35µM	3.2µM	.	?	.	56µM
Cc1c(C(=O)NCCN2CCOCC2)oc2ccc(Br)cc12	.[0.501 µM]	.	.	?	.	50µM
O=C(O)c1ccc(Nc2ncnc3c2cnn3Cc2ccccc2)cc1	32µM	50µM	.	?	.	.
COc1cc(/C=C/C(=O)CC(=O)/C=C/c2ccc(O)c(OC)c2)ccc1O	.	?	.	.	.	40µM
CCOC(=O)c1c(NC(=O)c2cccs2)sc2c1CCN(C(=O)OCC)C2	.	.	.	.	.	.
COc1cccc(NC(=O)C2C3C=CC4(O3)C2C(=O)N(CCCN2CCC(C)CC2)C4C(=O)NC2CCCCC2)c1 (stereo not drawn)	45µM	.	.	.	.	.
C(=N\n1cnnc1SCc1ccccc1)/c1ccco1	56.2µM	.	.	.	.	.
CC(C)(CS)C(=O)N1CCC[C@H]1C(=O)O	4.5µM	/	/	/	/	/
CCOC(=O)c1c(-c2ccc(Cl)cc2)csc1NC(=O)CNCc1ccco1	.	45µM	.	?	.	40µM
COCCNC(=O)CN1C(=O)c2cccnc2Sc2ccccc21	.	.	/	.	/	.
CCC(C)[C@H](NC(=O)N1CCN(C)CC1)C(=O)OC (stereo partly drawn)	.	.	.	.	.	.
COCCCN(CC(=O)Nc1ccc(N2CCOCC2)cc1)S(=O)(=O)c1ccc(Cl)cc1	?	79µM	.	?	.	/
Cc1ccccc1NC(=S)c1nc2ccccc2[nH]1	.	?	-84	.	-90	11µM
COc1ccc2[nH]c(-c3ccccc3)cc(=O)c2c1	.	/	/	/	/	/
NS(=O)(=O)c1ccc(-n2ncc3c(=O)[nH]c(SCC(=O)Nc4nccs4)nc32)cc1	45µM	.	.	.	.	.
COCCN(C(=O)Cc1cccs1)c1nnc(-c2ccncc2)s1	?	.	.	.	.	79µM
